# Data taken from PubChem BioAssay.
# Tested on: Wnt5a (protein binding on small-molecule microarray)
# Experiment: small molecules binding Wnt5a protein – biophysical, small-molecule microarray, 635/667 nm fluorescence, primary screen (AID 1142);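 further: fluorescence read at 667 nm with signal to noise per printed feature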
# Conditions: 635 nm fluorescence, higher = more signal
row,SMILES,composite z-score
1,COC(=O)[C@@]1(Cc2ccc(OC)cc2)[C@H]2c3cc(C(=O)N4CCCC4)n(CCc4ccc(O)c(O)c4)c3C[C@H]2CN1C(=O)c1ccccc1,-0.0111
2,CC(CO)N1C(=O)[C@@H]2C3C(=O)OCCC/C=C\[C@H]3OC23C=CCN(CCN2CCOCC2)C(=O)[C@@H]13 (stereo partly specified),0.0719
3,CC1CC/C=C\[C@H]2OC34C=CCN(Cn5nnc6ccccc65)C(=O)[C@H]3N(CCCCCO)C(=O)[C@@H]4C2C(=O)O1 (stereo partly specified),-0.613
4,COC(=O)C(CC#Cc1ccc2c(c1)[C@]1(C(=O)N2)[C@H](c2ccccc2OCCO)N2[C@H](c3ccccc3)[C@H](c3ccccc3)OC(=O)[C@H]2[C@@H]1C(N)=O)C(=O)OC,0.136
5,COC(=O)[C@@]1(Cc2ccc(OC)cc2)[C@H]2c3cc(C(=O)N4CCCC4)n(CCSCCO)c3C[C@H]2CN1C(=O)c1ccccc1,0.631
6,C=CC[C@@]1(C(=O)N2CCCCC2)N=C(c2ccc(OCCCO)cc2)O[C@@H]1c1ccccc1CN=[N+]=[N-],0.381
7,CCOC(=O)C1=C[C@@H](C(C)C)N(S(=O)(=O)c2ccc(C)cc2)[C@H]1c1ccccc1F,0.197
8,NC(=O)[C@@]1(Cc2ccccc2)N=C(c2ccc(OCCCO)cc2)O[C@H]1c1ccccc1,0.677
9,COc1cc2c(cc1O)C(c1cccs1)N(Cc1ccc([N+](=O)[O-])o1)CC2 (stereo unspecified),0.207
10,COCCCNC(=O)[C@@]1(Sc2ccc(C)cc2)CC(=O)N(Cc2ccccc2Cl)[C@@H]1c1ccc(CO)cc1,0.349
11,O=C1N(CCS(=O)(=O)c2ccccc2)c2ccccc2[C@@H]2OC(c3ccc(OCCCO)cc3)=N[C@]12Cc1ccccc1,-0.0372
12,[N-]=[N+]=Nc1ccccc1C[C@]1(C(=O)N2CCCCC2)COC(c2ccc(OCCCO)cc2)=N1,0.427
13,COc1ccc(CCNC(=O)[C@@]2(c3ccc([N+](=O)[O-])cc3)CC(=O)N(CC34CC5CC(CC(C5)C3)C4)[C@@H]2c2ccc(CO)cc2I)cc1,0.522
14,NCCCCCNC(=O)[C@H]1C[C@H]2C(=O)N3CCC[C@H]3C(=O)N2[C@H]1c1ccc(O)cc1,0.354
15,COCCCNC(=O)[C@@]1(CCS(=O)(=O)c2ccccc2)N=C(c2ccc(OCCCO)cc2)O[C@H]1c1ccccc1N=[N+]=[N-],1.04
16,COc1ccc([Si](C)(C)[C@@H]2[C@@H](CCn3cc(CCO)nn3)O[C@]3(C(=O)N(Cc4cccc(N5C(=O)c6cccc7cccc5c67)c4)c4ccccc43)[C@H]2C)cc1,0.206
17,O=C1OCCC/C=C\[C@H]2OC34C=CCN(c5ccc6ccccc6c5)C(=O)[C@H]3N(CCCCCO)C(=O)[C@@H]4C12 (stereo partly specified),-0.591
18,CN1C(=O)C2C=CC(C(O)c3ccccc3)N(N3CCCCC3)C2C1=O (stereo unspecified),0.691

row,SMILES,composite z-score
1,C=C(C(=O)CC[C@H](OC(C)=O)c1ccccc1OCCO)C(C)C,-0.138
2,C=C(CCCC)C(=O)CC[C@@H](OC(C)=O)c1ccc(CO)o1,0.52
3,CC(C)(C)OC(=O)CC[C@]1(C(=O)NCCN2CCOCC2)COC(c2ccc(OCCCO)cc2)=N1,0.681
4,C=CCOC(=O)[C@H]1[C@@H]2C(=O)O[C@@H](c3ccccc3)[C@@H](c3ccccc3)N2[C@@H](c2ccc(OCCOC(=O)[C@H]3C[C@H]4C(=O)N[C@@H](CCCCN(C)C)C(=O)N4[C@H]3c3cccc(OCCO)c3)cc2)[C@]12C(=O)Nc1ccc(I)cc12,0.559
5,[N-]=[N+]=Nc1ccccc1C[C@]1(C(=O)NCc2ccccc2)N=C(c2ccc(OCCCO)cc2)O[C@H]1c1ccccc1N=[N+]=[N-],0.933
6,CCOC(=O)C1=CC[C@@H](c2ccccc2)N(S(=O)(=O)c2ccc(C)cc2)[C@H]1c1ccc(CC)cc1,0.074
7,COCC(=C=CC[C@H](O)c1ccccc1OCCO)CCO,0.0821
8,COc1ccc(C(=O)Nc2ccc(CN3C(=O)[C@]4(O[C@H](CC(=O)N5CCC[C@H]5CO)[C@@H]([Si](C)(C)c5ccc(OC)cc5)[C@@H]4C)c4ccccc43)cc2)cc1,0.156
9,C=C(C)[C@@H]1CC=C(C(O)C2C=CC3C(=O)NC(=O)C3N2Nc2ccc(Cl)cc2Cl)CC1 (stereo partly specified),0.287
10,O=C1O[C@@H](c2ccccc2)[C@@H](c2ccccc2)N2[C@@H](c3ccc(OCCO)cc3)[C@]3(C(=O)Nc4ccc(C#CCCO)cc43)[C@@H](C(=O)NC[C@H](O)c3ccccc3)[C@H]12,0.425
11,O=C1[C@H]2C=C(Br)[C@H](C[C@@H]2OCCCCCCO)[C@@]12CO2,0.255
12,C=CCNC(=O)[C@@H]1[C@H]2C(=O)O[C@H](c3ccccc3)[C@H](c3ccccc3)N2[C@H](c2ccc(OCCO)cc2)[C@@]12C(=O)N(C(=O)OCCOC)c1ccc(C#CCNC(N)=O)cc12,0.372
13,O=C1NC(=O)C2C1C=CC(C(O)c1ccc(I)cc1)N2Nc1ccccn1 (stereo unspecified),-0.0488
14,COc1cc2c(cc1OC)CN(C(=O)[C@H]1[C@@H]3C(=O)O[C@@H](c4ccccc4)[C@@H](c4ccccc4)N3[C@@H](c3ccccc3OCCO)[C@]13C(=O)Nc1ccc(C#CCCO)cc13)CC2,0.703
15,C=CCC(OC(C)=O)[C@@H]1[C@@H](N(Cc2ccc(-c3cccc(C(F)(F)F)c3)o2)C(=O)c2cccc3ccccc23)c2cc(OCCCO)ccc2N1C(=O)Cc1ccc2ccccc2c1 (stereo partly specified),-0.078
16,C=CCN1C(=O)[C@]2(O[C@H](CCO)[C@@H]([Si](C)(C)c3ccc(OC)cc3)[C@@H]2C)c2cc(N(C=O)c3ccccc3)ccc21,-0.223
17,COC(=O)c1c2oc(c1C(=O)OC)C(=O)NC1(CCCCC1)c1cn(nn1)C[C@H](Cc1ccccc1)NC(=O)N[C@H](CO)CC2,-0.151
18,CCN(CC)c1ccc(N2CC=CC34O[C@@H]5C=CCOC(=O)[C@@H]5[C@H]3C(=O)N(CCCCCCO)[C@@H]4C2=O)cc1 (stereo partly specified),-0.452
